Assay results published in ChEMBL document CHEMBL1157539, “Thousands of chemical starting points for antimalarial lead identification” (Nature, 2010).

The molecules below were run on HepG2 (assay: GSK_TCMDC: Percent inhibition of human HepG2 cell line. Test compounds present at 10uM.).
Type: functional
Work on `Cc1ccc2nc(-c3ccc(/C=C/C(=O)NC4CCN(Cc5ccccc5)CC4)cc3)[nH]c2c1C` yielded an Inhibition of 22%.
With `Cc1[nH]c(C)c(-c2ccc(Br)cc2)c(=O)c1Cl` the Inhibition was 22%.
For `O=C(O)C(F)(F)F.S=C(Nc1cccc(Cl)c1)NC1CCN(c2ccnc3cc(Cl)ccc23)C1` (stereo not given), the Inhibition was 16%.
Molecule `COc1ccc(NC(=O)c2ccc(Br)c(C)c2)cc1N1CCN(CCCCc2ccccc2)CC1.O=C(O)C(=O)O` has an Inhibition of 29%.
`CCNc1cc(C)nc(Nc2ccc(C)cc2)n1` was tested, and the Inhibition was 12%.
With `O=C(O)C(F)(F)F.c1cc(CNCC2CCN(CC3CCCCC3)CC2)cc(-n2ccnc2)c1` the Inhibition was 18%.
Work on `CO/C(=C\C=C\c1cc2cc(Cl)c(Cl)cc2[nH]1)C(=O)NCCCNCCN(C)c1ccccc1` yielded an Inhibition of 33%.
With `Cc1n[nH]c2ccc(-c3cc(OC[C@@H](N)Cc4ccccc4)cnc3-c3cc4ccccc4s3)cc12.O=C(O)C(F)(F)F` the Inhibition was 41%.
Work on `CN1CCCc2ccc(NC(=O)Nc3ccc(-c4ccccc4)cc3)cc2C1` yielded an Inhibition of 23%.
Work on `CC(CNC(=O)[C@H]1CNCCN1C(=O)CCCc1ccccc1)c1ccccc1.O=C(O)C(F)(F)F` (stereo not given in full) yielded an Inhibition of 12%.
`O=C(NCCc1ccc(F)cc1)c1ccc(N2CCN(c3ccncc3)CC2)nc1.O=C(O)C(F)(F)F` gave an Inhibition of 1%.
With `O=C(/C=C/c1ccc(Cl)c(Cl)c1)NCCCCCN1CCC(c2c[nH]c3c(-c4ccccc4)cccc23)CC1` the Inhibition was 74%.
With `Brc1ccc(C=NNc2nc3ccccc3[nH]2)cc1` the Inhibition was 0%.
Molecule `Cc1cc(N(C)C)nc(Nc2ccc(NC(=O)Nc3ccccc3)cc2)n1` has an Inhibition of 10%.
`COc1cc(C(=O)N2CCOC(CCN3CCC(c4ccc(Cl)cc4)CC3)(c3ccc(Cl)c(Cl)c3)C2)cc(OC)c1OC` (stereo not given) was tested, and the Inhibition was 44%.
With `O=C(Nc1ccc(OC(F)(F)F)cc1)NC1CCN(c2ccnc3ccccc23)C1.O=C(O)C(F)(F)F` (stereo not given) the Inhibition was 25%.
In the case of `Cl.Cn1ncc2c3c(CCN4CCC(NCc5cc6c(cn5)OCCO6)CC4)c(Cl)cnc3ccc21`, the Inhibition is reported as 1%.
For `COc1ccc(CSC2CCCCC23NC(=S)NC3=S)cc1` (stereo not given), the Inhibition was 0%.
`Br.CC1(C)NC(N)=NC(=N)N1OCCCOc1cccc2ccccc12` gave an Inhibition of 67%.
`CCCCn1c(-c2ccco2)nc2c(c(=O)c3ccccc3n2C)c1=O` showed an Inhibition of 11%.
For `COc1ccc(CNC2Cc3ccccc3C2)cc1-c1ccc(S(=O)(=O)NCCN2CCCC2)s1.O=C(O)C(F)(F)F`, the Inhibition was 89%.
Molecule `COc1cc2nc(NCCc3ccccc3)nc(NCc3cc(C)no3)c2cc1OC` has an Inhibition of 5%.
Work on `COc1ccc(NC(=O)Nc2ccc(-c3ccncc3)c(Cl)c2)cc1N1CCN(C)CC1` yielded an Inhibition of 19%.
Molecule `CN1CCN(c2ncnc3ccc(NC(=O)Nc4ccc(Cl)c(Cl)c4)cc23)CC1` has an Inhibition of 7%.
With `O=S(=O)(c1cccc(Cl)c1F)N(CCC(O)(C(F)(F)F)C(F)(F)F)Cc1cccc(O)c1` the Inhibition was 0%.
With `COc1ccc(-n2ncc(C(=O)N3CCC4(C3)C(=O)N(c3ccccc3)c3ccccc34)c2C)cc1` (stereo not given) the Inhibition was 45%.
Work on `CN(C)CCOc1cc(NC(=O)c2ccc(-c3ccc(Cl)cc3Cl)cc2)ccc1-c1ccccc1` yielded an Inhibition of 45%.
In the case of `Cc1ccc2c(Cl)c(C(=O)N3CCCc4ccccc43)sc2c1`, the Inhibition is reported as 4%.
Molecule `Cc1nc(C)c(CC(=O)Nc2cccc(-c3cccc(-c4nc5cccc(C)c5[nH]4)c3)c2)s1` has an Inhibition of 43%.
For `CN(CCC(O)c1ccc(Cl)c(Cl)c1)CC1CC1C(=O)c1ccccc1` (stereo not given), the Inhibition was 11%.
`O=C(O)c1ccc(NC(=O)C2CC(=O)N(Cc3ccc(Cl)cc3)C(=Nc3ccc(Cl)cc3)S2)cc1` (stereo not given) was tested, and the Inhibition was 0%.
`CC(=O)c1sc2ccccc2c1O` gave an Inhibition of 14%.
`Cc1ccc(CN2CCCN(Cc3cccc(NC(=O)c4cc5ccccc5s4)c3)CC2)cc1.O=C(O)C(F)(F)F` gave an Inhibition of 32%.
Work on `CNC(=O)CC(=O)NCCc1ccc(Cl)cc1` yielded an Inhibition of 0%.
Work on `COc1cc(Cc2cnc(N)nc2N)ccc1OCc1ccc(-c2csnn2)cc1` yielded an Inhibition of 33%.
Work on `COc1ccc(C(=O)CCC(=O)N(Cc2ccc(-c3ccc(CNCCc4ccc(S(C)(=O)=O)cc4)cn3)cc2)C2CCN(Cc3ccccc3)CC2)cc1F.O=C(O)C(F)(F)F` yielded an Inhibition of 20%.
Work on `COc1ccc2c(ccc3c2ncc2c(=O)n(-c4ccccc4)[nH]c23)c1` yielded an Inhibition of 0%.
In the case of `CCNc1cc(C)nc(Nc2ccc(NC(=O)c3ccccc3)cc2)n1`, the Inhibition is reported as 41%.
`COc1ccc(Nc2nccc(NCCNC(=O)c3cc4ccccc4s3)n2)cc1` was tested, and the Inhibition was 6%.
Molecule `Cn1nccc1C(=O)NCCNCc1cccc(-c2ccc(-c3nc4cc(C(F)(F)F)ccc4[nH]3)cc2)c1.O=C(O)C(F)(F)F` has an Inhibition of 51%.
